This passage reports Potency and activity change, negative = inhibition results from PubChem BioAssay (NCATS).

Inconclusive results are not listed. A call without a number means that no potency is given here. Values without a mark were called inactive. The source made the active and inactive calls. Calls follow the shape of the dose curve; as a rule, active = well fitted inhibition curve with a large enough effect; inconclusive = small, poorly fitted or top-dose-only effect; inactive = no such curve, though single readings can be large or run the other way. Where a SMILES comes first, the peptide text is derived from it. Bridges are numbered along the chain shown (N, C = ends). [ ]: non-standard residue; d: D form. NMeY = CN[CH](Cc1ccc(O)cc1)C(=O)O
Potency is read from the fitted curve at half-maximal effect.

The test system of the test is Zika virus NS2B-NS3 protease (unlinked complex). Briefly: Primary screen GU Rhodamine qHTS for Zika virus inhibitors: Unlinked NS2B-NS3 protease assay (AID 1347159). Also: nearly all actives have a fitted effect of over 60% in size. As to conditions: Recombinant ZIKV NS2B-NS3 protease, Rhodamine110 substrate fluorescence; series mostly up to 107 µM. In a few lines: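 Percent inhibition came from the 15-min rise in Rhodamine110 fluorescence (1.5 microM substrate, ~15% conversion), normalized to no-inhibitor and no-enzyme wells and Hill-fitted. Unlinked protease, 25 nM, pH 8.0 Tris buffer; compounds up to 114 microM, 15-min preincubation.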
`C=CC(C)(C)c1[nH]c2cc3c(cc2c1CC1NC(=O)C2CCCN2C1=O)C=CC(C)(C)O3` (stereo not given): the Potency result is “inactive”. Regarding `CC(=O)O[C@H]1CC(C)(C)CC2[C@@]13[C@H](O)C[C@]1(C)[C@@]2(CCC2[C@@]4(C)CC[C@H](O[C@@H]5OC[C@H](O[C@@H]6O[C@H](CO)[C@@H](O)[C@H](O)[C@H]6O[C@@H]6OC[C@@H](O)[C@H](O)[C@H]6O)[C@H](O)[C@H]5O[C@@H]5O[C@H](CO)[C@@H](O)[C@H](O)[C@H]5O)C(C)(C)C4CC[C@]21C)O[C@@H]3O` (stereo not given in full), the Potency result was “inactive”.

On to `O=C(NCc1cccc(O)c1)Nc1nc(-c2ccncc2)cs1`, for which the Potency entry was “inactive”. Take `COC1CC(O[C@H]2CC[C@@]3(C)C(CCC4C3[C@H](OC(C)=O)[C@@H](OC(=O)/C=C/c3ccccc3)[C@]3(C)C(C(C)=O)CC[C@]43O)C2)OC(C)C1OC1CC(OC)C(OC2CC(OC)C(OC3OC(C)C(OC4OC(CO)C(O)C(O)C4O)C(OC)C3O)C(C)O2)C(C)O1` (stereo not given in full): the activity change, negative = inhibition was -9.68% [at 19.1 µM]. As for `CCOc1cc(C)c(Cl)cc1S(=O)(=O)n1cnc2ccccc21`, the Potency result is “inactive”. Consider `CC(=O)c1cc2c(cc1O)OC(C)(C)C=C2`, for which the Potency result is “inactive”. `CC1OC(OC2C(C)OC(OC3C(O)C(CO)OC(O[C@H]4CC[C@@]5(C)C(CC[C@]6(C)C5CC=C5C7[C@@H](C)[C@H](C)CC[C@]7(C(=O)O)CC[C@]56C(=O)O)C4(C)C)C3O)C(O)C2O)C(O)C(O)C1O` (stereo not given in full): the Potency entry is “inactive”.

For the compound `N#Cc1c(Oc2ccc(F)c(NC(=O)Cc3cccc(C(F)(F)F)c3)c2)ccc2nc(NC(=O)C3CC3)sc12`, the Potency entry is “inactive”.

Regarding `C=CC(=O)Nc1cc(Nc2nccc(-c3c[nH]c4ccccc34)n2)c(OC)cc1N(C)CCN(C)C`, the Potency result is “inactive”. The same measure, in the same setting: the value for `CCC(C)C1NC(=O)C2CCCN2C(=O)C(NC(C)=O)C(C)OC(=O)C(Cc2ccc(OC)cc2)N(C)C(=O)C2CCCN2C(=O)C(C(C)C)NC1=O` (stereo not given) (Ac-TPIVP[NMeY](Me); ester 1-C; configuration not given here) was “inactive”; that for `COC1C(CO)OC(n2cnc3c(=O)[nH]cnc32)C1O` (stereo not given) was “inactive”. In the case of `CCCN1CCC(c2cccc(S(C)(=O)=O)c2)CC1`, the Potency entry is “inactive”. Consider `COc1ncc2cc(C(=O)Nc3cc(C(=O)NCc4cccc(Cl)c4)ccc3Cl)c(=O)[nH]c2n1`, for which the Potency result is “inactive”. With `CCC(O)(C(=O)OCc1ccccc1NC(=O)CCC(=O)O)C(C)O` (stereo not given), the Potency result was “inactive”.

Take `C=CC1(C)C=C2CCC3C(C)(C)C(O[C@@H]4O[C@@H](CO)[C@H](O)[C@H]4O)CCC3(C)C2CC1O[C@@H]1O[C@H](C)[C@H](O)[C@H](O)[C@H]1O` (stereo not given in full): the Potency result was “inactive”. For `CCC1C(=O)N(C)c2cnc(Nc3ccc(C(=O)NC4CCC(N5CCN(CC6CC6)CC5)CC4)cc3OC)nc2N1C(C)C` (stereo not given), the Potency entry is “inactive”. On the same count and under the same terms, the entry for `C=C(C(=O)OC)C1C(O)CC2(C)C(O)CCC(=O)C2C1O` (stereo not given) is “inactive”; for `C[C@]12C[C@@H](O)[C@@H]3C[C@@]1(O[C@@H]1O[C@H](CO)[C@@H](O)[C@H](O)[C@H]1O)[C@]3(COC(=O)c1ccccc1)C(=O)O2` it is “inactive”. As for `C=C[C@H]1CN2CC[C@H]1C[C@@H]2C(O)c1ccnc2ccc(OC)cc12` (stereo not given in full), the Potency entry was “inactive”. `NC[C@@](O)(c1ccc(Cl)cc1)c1ccc(-c2cn[nH]c2)cc1`: the Potency result was “inactive”. `O=[N+]([O-])c1cccc2[nH]c(CNc3nc(N4CCOCC4)nc4c3ncn4-c3ccsc3)nc12`: the Potency was 89.1 µM (active). Same read-out and setting: the entry for `OC[C@H]1O[C@@H](O[C@H]2[C@H](OCc3ccccc3)O[C@H](CO[C@@H]3OC[C@@H](O)[C@H](O)[C@H]3O)[C@@H](O)[C@@H]2O)[C@H](O)[C@@H](O)[C@@H]1O` is “inactive”; for `CCOc1cc2ncc(C#N)c(Nc3ccc(F)c(Cl)c3)c2cc1NC(=O)/C=C/CN(C)C` it is “inactive”; for `O=C(/C=C/c1ccc(O)cc1)OC1[C@H](O)CC(O)(C(=O)O)C[C@H]1O` (stereo not given in full) it is “inactive”. As to `FC(F)(F)c1ccc(Nc2nc(-c3c(C(F)(F)F)nc4ccccn34)cs2)cc1`, the Potency result was “inactive”. As for `OC[C@H]1O[C@@H](OCCc2ccccc2)[C@H](O[C@@H]2OC[C@](O)(CO)[C@H]2O)[C@@H](O)[C@@H]1O`, the Potency entry was “inactive”. Take `Cn1c2ccc(F)cc2c2c(C(=O)N3CCCC3)cn(-c3ccccc3)c(=O)c21`: the Potency result is “inactive”. Still for that read-out and setting: the entry for `Cc1nc2ccc(Oc3ccc(F)cc3)cc2c(=O)n1C[C@H]1CCCN(C(C)C)C1` is “inactive”; for `CC(=O)c1cc(C(=O)N[C@@H](C)Cn2ccc(-c3ccc(C#N)c(Cl)c3)n2)[nH]n1` it is “inactive”. On to `CC(Nc1ncnc2nc[nH]c12)c1cc2cccc(Cl)c2c(=O)n1-c1ccccc1` (stereo not given), for which the Potency entry is “inactive”. `COC(=O)CCc1cc2ccoc2c(OC)c1O[C@@H]1O[C@H](CO)[C@@H](O)[C@H](O)[C@H]1O`: the Potency result is “inactive”. On to `NC(=O)c1cccc2cn(-c3ccc(C4CCCNC4)cc3)nc12` (stereo not given), for which the Potency entry was “inactive”.

For the compound `NC(=O)Nc1cc(-c2cccc(F)c2)sc1C(=O)NC1CCCNC1` (stereo not given), the Potency entry was “inactive”. In the case of `COc1c(/C=C/C(C)(C)O)ccc2c1C(=O)OCc1cc(C)cc(O)c1O2`, the Potency entry was “inactive”. Turning to `COC(C(=O)N1Cc2[nH]nc(NC(=O)c3ccc(N4CCN(C)CC4)cc3)c2C1)c1ccccc1` (stereo not given), the Potency entry is “inactive”. Regarding `COc1cc(OC)cc(C(=O)Nc2ccc(Cl)c(-c3nc4ccc(N(C)C)cc4[nH]3)c2)c1`, the Potency entry was “inactive”.

`CC(C)C[C@H](CC(=O)NO)C(=O)N[C@@H](Cc1ccc2ccccc2c1)C(=O)N[C@@H](C)C(=O)NCCN`: the Potency result is “inactive”. With `CC(NC(=O)CCc1nc2ccccc2c(=O)[nH]1)c1ccccc1` (stereo not given), the Potency entry is “inactive”.

Consider `CC[C@]12C=CCN3CC[C@@]4(c5cc([C@@]6(C(=O)OC)C[C@H]7C[C@@H](C(C)(F)F)CN(Cc8c6[nH]c6ccccc86)C7)c(OC)cc5N(C)[C@H]4[C@@](O)(C(=O)OC)[C@@H]1OC(C)=O)[C@@H]32`, for which the Potency result was “inactive”. For `C=C[C@H]1[C@H](O[C@@H]2O[C@H](CO)[C@@H](O)[C@H](O)[C@H]2O)OC=C(C(=O)OC)[C@H]1CC(=O)O`, the Potency result is “inactive”.
